Key:
[1] = target: T1, Ephrin type-B receptor 2 (Homo sapiens) (UniProt P29323); conditions: at 1 µM
T1 sequence (whole entry): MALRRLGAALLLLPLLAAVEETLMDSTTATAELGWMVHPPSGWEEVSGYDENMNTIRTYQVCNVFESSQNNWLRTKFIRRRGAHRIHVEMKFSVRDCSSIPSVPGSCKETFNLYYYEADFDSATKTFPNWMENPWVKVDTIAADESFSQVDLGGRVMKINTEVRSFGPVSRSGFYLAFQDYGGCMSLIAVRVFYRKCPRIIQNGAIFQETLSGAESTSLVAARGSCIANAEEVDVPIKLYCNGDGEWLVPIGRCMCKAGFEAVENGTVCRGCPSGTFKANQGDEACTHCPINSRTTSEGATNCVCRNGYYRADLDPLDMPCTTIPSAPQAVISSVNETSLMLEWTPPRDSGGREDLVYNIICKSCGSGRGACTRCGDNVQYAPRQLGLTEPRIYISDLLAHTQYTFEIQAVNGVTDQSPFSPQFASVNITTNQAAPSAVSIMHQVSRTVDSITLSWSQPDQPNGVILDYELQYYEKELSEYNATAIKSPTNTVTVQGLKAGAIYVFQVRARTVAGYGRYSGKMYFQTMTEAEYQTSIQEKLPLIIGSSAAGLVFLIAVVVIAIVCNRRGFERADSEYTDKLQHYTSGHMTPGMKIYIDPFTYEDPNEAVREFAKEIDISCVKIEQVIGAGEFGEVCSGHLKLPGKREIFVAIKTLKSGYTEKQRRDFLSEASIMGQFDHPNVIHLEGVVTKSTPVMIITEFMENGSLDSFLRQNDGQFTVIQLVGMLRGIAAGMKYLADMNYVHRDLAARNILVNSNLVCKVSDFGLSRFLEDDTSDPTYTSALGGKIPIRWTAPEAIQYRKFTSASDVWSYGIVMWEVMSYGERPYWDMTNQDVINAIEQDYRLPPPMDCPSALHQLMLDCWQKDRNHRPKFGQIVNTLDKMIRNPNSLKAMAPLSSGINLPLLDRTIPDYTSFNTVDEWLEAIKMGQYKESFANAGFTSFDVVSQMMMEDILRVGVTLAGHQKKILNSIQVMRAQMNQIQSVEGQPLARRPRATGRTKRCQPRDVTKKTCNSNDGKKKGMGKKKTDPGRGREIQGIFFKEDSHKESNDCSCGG

[2] = target: T2, Ephrin type-B receptor 3 (Homo sapiens) (UniProt P54753); conditions: at 0.1 µM
T2 sequence (whole entry): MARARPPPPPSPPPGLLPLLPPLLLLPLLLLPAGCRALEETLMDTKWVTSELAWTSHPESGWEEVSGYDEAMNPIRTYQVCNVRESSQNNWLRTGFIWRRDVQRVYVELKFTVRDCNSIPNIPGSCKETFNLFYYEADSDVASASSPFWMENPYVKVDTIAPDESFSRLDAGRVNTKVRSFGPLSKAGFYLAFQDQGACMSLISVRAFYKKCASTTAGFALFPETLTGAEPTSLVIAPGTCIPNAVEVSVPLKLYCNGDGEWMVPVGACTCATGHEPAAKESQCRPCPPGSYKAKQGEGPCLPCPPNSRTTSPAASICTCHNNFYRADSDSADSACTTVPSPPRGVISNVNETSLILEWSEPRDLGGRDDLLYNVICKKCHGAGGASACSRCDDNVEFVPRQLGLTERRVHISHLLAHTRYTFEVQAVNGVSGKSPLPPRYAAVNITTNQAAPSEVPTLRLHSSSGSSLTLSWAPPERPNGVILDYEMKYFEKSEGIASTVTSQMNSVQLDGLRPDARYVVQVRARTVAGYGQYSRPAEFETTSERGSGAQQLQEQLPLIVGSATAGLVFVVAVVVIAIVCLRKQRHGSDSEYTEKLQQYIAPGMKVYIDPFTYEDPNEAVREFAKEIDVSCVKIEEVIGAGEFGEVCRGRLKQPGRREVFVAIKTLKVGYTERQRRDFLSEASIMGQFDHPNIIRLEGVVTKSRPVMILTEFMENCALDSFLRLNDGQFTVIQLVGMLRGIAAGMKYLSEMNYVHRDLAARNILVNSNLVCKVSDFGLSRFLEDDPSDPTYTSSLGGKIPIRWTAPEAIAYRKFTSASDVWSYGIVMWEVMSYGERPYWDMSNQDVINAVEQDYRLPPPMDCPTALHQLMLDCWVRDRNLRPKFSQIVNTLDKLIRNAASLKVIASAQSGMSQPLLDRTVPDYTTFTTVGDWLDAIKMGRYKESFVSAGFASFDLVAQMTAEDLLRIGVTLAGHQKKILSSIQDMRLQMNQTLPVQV

[3] = target: T2, Ephrin type-B receptor 3 (Homo sapiens); conditions: at 1 µM
[4] = target: T3, Ephrin type-B receptor 4 (Homo sapiens) (UniProt P54760); conditions: at 0.1 µM
T3 sequence (whole entry): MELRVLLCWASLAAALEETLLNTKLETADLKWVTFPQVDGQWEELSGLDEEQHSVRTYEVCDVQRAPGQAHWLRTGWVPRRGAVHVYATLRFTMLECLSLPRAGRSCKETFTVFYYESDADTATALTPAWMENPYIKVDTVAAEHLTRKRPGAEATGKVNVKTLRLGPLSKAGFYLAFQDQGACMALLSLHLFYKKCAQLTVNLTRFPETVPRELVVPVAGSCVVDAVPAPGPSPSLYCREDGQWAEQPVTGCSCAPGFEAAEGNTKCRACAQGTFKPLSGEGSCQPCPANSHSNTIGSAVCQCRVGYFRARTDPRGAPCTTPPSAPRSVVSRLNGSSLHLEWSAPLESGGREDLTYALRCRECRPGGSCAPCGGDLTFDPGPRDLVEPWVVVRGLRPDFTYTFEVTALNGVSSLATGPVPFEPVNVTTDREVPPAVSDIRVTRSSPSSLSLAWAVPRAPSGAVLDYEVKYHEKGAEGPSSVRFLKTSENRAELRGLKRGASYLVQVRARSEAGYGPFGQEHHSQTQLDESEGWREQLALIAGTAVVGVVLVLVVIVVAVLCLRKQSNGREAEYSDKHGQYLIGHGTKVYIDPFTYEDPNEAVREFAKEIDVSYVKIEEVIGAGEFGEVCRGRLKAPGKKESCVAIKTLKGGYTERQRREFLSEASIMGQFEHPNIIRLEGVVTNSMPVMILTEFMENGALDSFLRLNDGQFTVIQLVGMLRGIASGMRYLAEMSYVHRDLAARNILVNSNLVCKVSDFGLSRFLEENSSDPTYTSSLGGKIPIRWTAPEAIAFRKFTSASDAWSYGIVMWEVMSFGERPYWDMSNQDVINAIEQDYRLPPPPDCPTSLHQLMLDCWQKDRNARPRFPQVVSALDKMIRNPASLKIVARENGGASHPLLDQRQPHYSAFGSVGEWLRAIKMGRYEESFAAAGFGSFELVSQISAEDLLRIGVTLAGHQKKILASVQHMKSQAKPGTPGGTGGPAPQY

[5] = target: T3, Ephrin type-B receptor 4 (Homo sapiens); conditions: at 1 µM
[6] = target: Receptor tyrosine-protein kinase erbB-2 (Homo sapiens) (UniProt P04626); conditions: at 0.1 µM
[7] = target: Receptor tyrosine-protein kinase erbB-2 (Homo sapiens) (UniProt P04626); conditions: at 1 µM
[8] = target: Receptor tyrosine-protein kinase erbB-4 (Homo sapiens) (UniProt Q15303); conditions: at 0.1 µM
[9] = target: Receptor tyrosine-protein kinase erbB-4 (Homo sapiens) (UniProt Q15303); conditions: at 1 µM
[10] = target: Tyrosine-protein kinase Fer (Homo sapiens) (UniProt P16591); conditions: at 0.1 µM
[11] = target: Tyrosine-protein kinase Fer (Homo sapiens) (UniProt P16591); conditions: at 1 µM
[12] = target: Tyrosine-protein kinase Fes/Fps (Homo sapiens) (UniProt P07332); conditions: at 0.1 µM
[13] = target: Tyrosine-protein kinase Fes/Fps (Homo sapiens) (UniProt P07332); conditions: at 1 µM
[14] = target: Fibroblast growth factor receptor 1 (Homo sapiens) (UniProt P11362); conditions: at 0.1 µM
[15] = target: Fibroblast growth factor receptor 1 (Homo sapiens) (UniProt P11362); conditions: at 1 µM
[16] = target: Fibroblast growth factor receptor 2 (Homo sapiens) (UniProt P21802); conditions: at 0.1 µM
[17] = target: Fibroblast growth factor receptor 2 (Homo sapiens) (UniProt P21802); conditions: at 1 µM
[18] = target: Fibroblast growth factor receptor 3 (Homo sapiens) (UniProt P22607); conditions: at 0.1 µM
[19] = target: Fibroblast growth factor receptor 3 (Homo sapiens) (UniProt P22607); conditions: at 1 µM
[20] = target: Fibroblast growth factor receptor 4 (Homo sapiens) (UniProt P22455); conditions: at 0.1 µM;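 also: values are mean percent inhibition of FGFR4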
Fibroblast growth factor receptor 4 (Homo sapiens), sequence (P22455 22-802 limits assumed): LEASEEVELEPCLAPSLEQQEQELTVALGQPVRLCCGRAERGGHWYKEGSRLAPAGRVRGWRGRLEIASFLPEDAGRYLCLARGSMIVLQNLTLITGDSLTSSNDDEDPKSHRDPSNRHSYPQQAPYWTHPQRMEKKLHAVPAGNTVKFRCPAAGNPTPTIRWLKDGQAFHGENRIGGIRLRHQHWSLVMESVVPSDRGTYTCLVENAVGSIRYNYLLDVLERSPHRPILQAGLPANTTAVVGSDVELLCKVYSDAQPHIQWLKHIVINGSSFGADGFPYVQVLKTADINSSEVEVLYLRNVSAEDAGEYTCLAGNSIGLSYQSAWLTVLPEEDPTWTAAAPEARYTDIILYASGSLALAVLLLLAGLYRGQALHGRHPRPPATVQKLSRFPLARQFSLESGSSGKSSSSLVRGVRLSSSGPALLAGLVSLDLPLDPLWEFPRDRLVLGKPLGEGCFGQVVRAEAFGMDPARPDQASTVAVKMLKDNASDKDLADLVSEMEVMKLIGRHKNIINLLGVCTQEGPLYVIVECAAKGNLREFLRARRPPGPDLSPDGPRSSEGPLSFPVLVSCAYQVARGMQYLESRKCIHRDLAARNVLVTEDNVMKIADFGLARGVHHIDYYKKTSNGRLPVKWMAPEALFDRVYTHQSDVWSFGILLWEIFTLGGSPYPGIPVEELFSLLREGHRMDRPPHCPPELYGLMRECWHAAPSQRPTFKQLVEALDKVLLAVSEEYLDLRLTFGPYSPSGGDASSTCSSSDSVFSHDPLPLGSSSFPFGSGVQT

Receptor tyrosine-protein kinase erbB-2 (Homo sapiens), sequence (P04626 whole entry): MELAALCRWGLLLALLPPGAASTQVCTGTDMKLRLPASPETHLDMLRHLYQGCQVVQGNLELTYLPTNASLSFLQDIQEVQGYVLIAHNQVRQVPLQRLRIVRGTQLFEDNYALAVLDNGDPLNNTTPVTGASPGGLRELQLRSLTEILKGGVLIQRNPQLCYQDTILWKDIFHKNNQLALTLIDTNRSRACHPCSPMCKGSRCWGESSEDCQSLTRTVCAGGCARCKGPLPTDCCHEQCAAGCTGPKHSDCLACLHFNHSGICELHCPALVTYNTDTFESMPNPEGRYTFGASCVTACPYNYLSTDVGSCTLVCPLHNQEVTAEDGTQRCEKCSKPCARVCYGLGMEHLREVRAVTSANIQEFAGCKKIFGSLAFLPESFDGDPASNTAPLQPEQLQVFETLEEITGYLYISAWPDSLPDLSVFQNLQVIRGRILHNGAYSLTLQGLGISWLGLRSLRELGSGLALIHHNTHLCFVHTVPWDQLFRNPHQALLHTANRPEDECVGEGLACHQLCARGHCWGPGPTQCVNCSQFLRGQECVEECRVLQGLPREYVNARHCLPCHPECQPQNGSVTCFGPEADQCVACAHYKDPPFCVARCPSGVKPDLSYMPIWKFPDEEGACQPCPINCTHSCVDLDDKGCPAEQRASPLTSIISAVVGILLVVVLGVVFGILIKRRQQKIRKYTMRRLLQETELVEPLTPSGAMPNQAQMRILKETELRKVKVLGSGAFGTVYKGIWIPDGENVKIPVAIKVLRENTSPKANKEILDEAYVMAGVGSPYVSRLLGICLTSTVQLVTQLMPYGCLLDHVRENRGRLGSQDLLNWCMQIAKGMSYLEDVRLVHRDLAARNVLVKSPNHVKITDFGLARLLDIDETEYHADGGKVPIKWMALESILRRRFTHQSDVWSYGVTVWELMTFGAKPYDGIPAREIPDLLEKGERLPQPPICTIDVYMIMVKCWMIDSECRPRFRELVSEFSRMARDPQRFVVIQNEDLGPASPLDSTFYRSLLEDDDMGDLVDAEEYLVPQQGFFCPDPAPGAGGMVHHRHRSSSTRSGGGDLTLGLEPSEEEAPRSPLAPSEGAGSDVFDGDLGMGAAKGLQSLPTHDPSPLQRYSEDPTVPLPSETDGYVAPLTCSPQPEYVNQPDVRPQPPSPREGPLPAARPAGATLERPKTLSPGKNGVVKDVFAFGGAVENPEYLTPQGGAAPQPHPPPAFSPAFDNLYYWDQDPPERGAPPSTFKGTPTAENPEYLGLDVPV
Tyrosine-protein kinase Fes/Fps (Homo sapiens), sequence (P07332 whole entry): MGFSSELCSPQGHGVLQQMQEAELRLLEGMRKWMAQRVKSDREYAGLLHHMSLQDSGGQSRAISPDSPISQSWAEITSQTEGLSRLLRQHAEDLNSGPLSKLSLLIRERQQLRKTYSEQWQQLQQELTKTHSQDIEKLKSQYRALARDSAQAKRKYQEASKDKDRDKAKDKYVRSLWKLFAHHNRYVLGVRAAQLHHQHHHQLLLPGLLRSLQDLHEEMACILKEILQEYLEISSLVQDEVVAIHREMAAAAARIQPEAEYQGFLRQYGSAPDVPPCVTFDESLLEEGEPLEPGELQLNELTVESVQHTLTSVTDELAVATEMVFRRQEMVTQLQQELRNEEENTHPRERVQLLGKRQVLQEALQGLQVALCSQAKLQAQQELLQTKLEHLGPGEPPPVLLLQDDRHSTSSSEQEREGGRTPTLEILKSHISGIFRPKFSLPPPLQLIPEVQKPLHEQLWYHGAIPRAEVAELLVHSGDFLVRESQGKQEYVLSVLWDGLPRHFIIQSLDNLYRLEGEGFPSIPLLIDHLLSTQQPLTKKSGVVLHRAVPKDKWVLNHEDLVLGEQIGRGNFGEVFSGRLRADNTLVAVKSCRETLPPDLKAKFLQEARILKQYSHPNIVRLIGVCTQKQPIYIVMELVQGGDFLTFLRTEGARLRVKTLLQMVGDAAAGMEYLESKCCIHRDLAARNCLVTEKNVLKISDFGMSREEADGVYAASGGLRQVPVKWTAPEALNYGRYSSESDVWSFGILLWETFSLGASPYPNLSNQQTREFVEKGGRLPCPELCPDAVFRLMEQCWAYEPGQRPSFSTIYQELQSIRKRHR
Fibroblast growth factor receptor 1 (Homo sapiens), sequence (P11362 22-822 limits assumed): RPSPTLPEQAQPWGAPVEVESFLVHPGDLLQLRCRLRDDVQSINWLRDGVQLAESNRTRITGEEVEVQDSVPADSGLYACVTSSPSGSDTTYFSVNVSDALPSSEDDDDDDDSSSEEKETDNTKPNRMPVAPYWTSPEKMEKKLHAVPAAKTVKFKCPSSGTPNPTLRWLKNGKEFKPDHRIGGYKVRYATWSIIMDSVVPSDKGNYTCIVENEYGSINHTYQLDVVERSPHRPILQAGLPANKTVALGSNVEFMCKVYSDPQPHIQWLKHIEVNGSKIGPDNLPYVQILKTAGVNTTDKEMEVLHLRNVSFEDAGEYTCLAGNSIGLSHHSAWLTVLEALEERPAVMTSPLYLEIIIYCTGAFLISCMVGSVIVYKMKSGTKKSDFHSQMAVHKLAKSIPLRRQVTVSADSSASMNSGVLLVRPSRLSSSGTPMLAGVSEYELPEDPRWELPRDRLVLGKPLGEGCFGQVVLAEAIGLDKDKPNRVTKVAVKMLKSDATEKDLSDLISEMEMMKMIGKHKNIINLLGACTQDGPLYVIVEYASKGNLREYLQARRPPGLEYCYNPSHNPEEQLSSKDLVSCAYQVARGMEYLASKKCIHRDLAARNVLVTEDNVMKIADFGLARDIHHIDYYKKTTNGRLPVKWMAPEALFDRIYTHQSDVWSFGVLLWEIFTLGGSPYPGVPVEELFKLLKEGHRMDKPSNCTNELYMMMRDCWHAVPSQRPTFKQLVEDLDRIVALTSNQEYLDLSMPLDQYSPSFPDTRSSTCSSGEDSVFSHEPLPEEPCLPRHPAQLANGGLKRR
Receptor tyrosine-protein kinase erbB-4 (Homo sapiens), sequence (Q15303 whole entry): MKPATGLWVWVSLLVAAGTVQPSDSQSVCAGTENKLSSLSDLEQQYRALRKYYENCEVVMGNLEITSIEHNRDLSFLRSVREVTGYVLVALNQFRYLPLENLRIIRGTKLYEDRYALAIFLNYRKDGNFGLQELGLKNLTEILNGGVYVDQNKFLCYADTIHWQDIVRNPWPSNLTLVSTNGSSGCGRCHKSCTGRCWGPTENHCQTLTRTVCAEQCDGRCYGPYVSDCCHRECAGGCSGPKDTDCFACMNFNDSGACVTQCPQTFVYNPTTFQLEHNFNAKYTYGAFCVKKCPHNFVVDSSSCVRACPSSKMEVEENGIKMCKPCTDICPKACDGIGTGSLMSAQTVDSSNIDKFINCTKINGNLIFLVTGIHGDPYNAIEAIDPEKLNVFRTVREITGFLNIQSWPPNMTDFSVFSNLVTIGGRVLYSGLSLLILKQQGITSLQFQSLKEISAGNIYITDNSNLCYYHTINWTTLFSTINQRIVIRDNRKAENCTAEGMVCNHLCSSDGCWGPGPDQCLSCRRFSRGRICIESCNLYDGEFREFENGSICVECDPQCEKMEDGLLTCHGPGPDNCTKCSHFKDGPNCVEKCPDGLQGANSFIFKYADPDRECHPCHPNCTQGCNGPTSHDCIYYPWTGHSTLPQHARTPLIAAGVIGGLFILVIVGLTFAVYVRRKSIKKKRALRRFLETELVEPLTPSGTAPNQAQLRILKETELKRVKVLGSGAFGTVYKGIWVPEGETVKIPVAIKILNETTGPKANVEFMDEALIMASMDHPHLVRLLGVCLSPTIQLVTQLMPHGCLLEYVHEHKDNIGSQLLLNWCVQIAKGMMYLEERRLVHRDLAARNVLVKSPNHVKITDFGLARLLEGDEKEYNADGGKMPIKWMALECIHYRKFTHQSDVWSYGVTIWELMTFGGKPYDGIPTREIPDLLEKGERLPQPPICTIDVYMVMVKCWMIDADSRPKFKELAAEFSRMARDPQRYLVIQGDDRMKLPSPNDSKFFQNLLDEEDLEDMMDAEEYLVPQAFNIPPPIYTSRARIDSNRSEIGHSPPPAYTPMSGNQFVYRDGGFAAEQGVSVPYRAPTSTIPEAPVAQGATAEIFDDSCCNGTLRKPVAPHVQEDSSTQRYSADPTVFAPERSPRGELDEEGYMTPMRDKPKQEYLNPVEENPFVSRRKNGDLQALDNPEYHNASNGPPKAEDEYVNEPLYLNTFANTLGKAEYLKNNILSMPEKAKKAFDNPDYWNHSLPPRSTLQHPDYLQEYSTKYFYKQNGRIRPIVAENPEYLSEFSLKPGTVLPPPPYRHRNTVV

| Structure (SMILES) | inhibition [1] [%] | inhibition [2] [%] | inhibition [3] [%] | inhibition [4] [%] | inhibition [5] [%] | inhibition [6] [%] | inhibition [7] [%] | inhibition [8] [%] | inhibition [9] [%] | inhibition [10] [%] | inhibition [11] [%] | inhibition [12] [%] | inhibition [13] [%] | inhibition [14] [%] | inhibition [15] [%] | inhibition [16] [%] | inhibition [17] [%] | inhibition [18] [%] | inhibition [19] [%] | inhibition [20] [%] |
| --- | --- | --- | --- | --- | --- | --- | --- | --- | --- | --- | --- | --- | --- | --- | --- | --- | --- | --- | --- | --- |
| Cc1ccc(O)cc1Nc1ccnc2ccc(S(C)(=O)=O)cc12 | 86.3 | 96.9 | 97.3 | 91.6 | 95.6 | 4.44 | 5.88 | 20.2 | 52.2 | 4.91 | 18.5 | 8.11 | 39.4 | 7.68 | 8.34 | 5.74 | 14.5 | 6.01 | 11 | -0.45 |
| Nc1nccc(C#Cc2cncnc2Nc2ccc(OCc3cccc(F)c3)c(Cl)c2)n1 | 7.89 | 5.26 | 4.02 | 1.01 | 2.68 | -1.45 | -8.09 | 14.2 | 24.8 | 2.1 | 3.48 | 3.46 | 4.65 | 5.53 | 4.02 | 4.45 | 8.42 | 5.34 | 5.62 | 2.52 |
| CN(C)C(=O)O[C@@H]1CN[C@@H](C#Cc2cc3ncnc(Nc4ccc(OCc5cccc(F)c5)c(Cl)c4)c3s2)C1 | -1.82 | 2.5 | -1.81 | 1.64 | 3.64 | -1.37 | 27.1 | 107 | 130 | 0.75 | -0.72 | -0.22 | 1.12 | -0.27 | 1.69 | 0.19 | 4.88 | -0.96 | 2.96 | -1.62 |
| COC(=O)Nc1nc2cc(Oc3ccc(NC(=O)Nc4cccc(Br)c4)cc3)ccc2[nH]1 | 80.4 | 5.42 | 7.66 | 9.97 | 26 | 3.03 | 0.8 | 7.14 | 11.2 | 2.5 | 4.33 | 1.77 | 2.25 | 3.32 | 0.5 | 1.09 | 3.33 | 4.36 | 2.66 | -1.88 |
| NS(=O)(=O)c1ccc(Nc2cc(-c3cccc(O)c3)n[nH]2)cc1 | 12.4 | 8.13 | 1.98 | 1.74 | 4.14 | 1.73 | -4.93 | 14.3 | 14.3 | 2.71 | 7.21 | 3.6 | 4.45 | 7.55 | 14.2 | 8.82 | 15.9 | 9.15 | 13.4 | -0.72 |
| c1ccc(Cc2nc3ccc(Nc4ncnc5ccccc45)cc3[nH]2)cc1 | 12.8 | 3.69 | 6.08 | 1.42 | 1.8 | 2.07 | 51.6 | 98.2 | 115 | 0.32 | 6.1 | 1.75 | 3.02 | 2.15 | 1.67 | 5.23 | 7.58 | 4.51 | 5.34 | -1.72 |
| NC(=O)c1cccc(Nc2nccc(Nc3cccc(F)c3)n2)c1 | 18.1 | 2.13 | 2.83 | -0.22 | 5.23 | 0.04 | 3.14 | 5.37 | 13.2 | -2.66 | 14.6 | 1.24 | 7.67 | 9.63 | 10.2 | 2.81 | 13 | 4.22 | 9.81 | 2.38 |
| NS(=O)(=O)c1ccc(-c2cc3ccncc3cc2OCc2ccccc2)cc1 | 12.6 | 5.73 | 3.29 | 2.88 | 2.91 | 2.03 | 3.62 | 7.38 | 8.97 | 5.47 | 8.24 | 2.42 | 4.62 | 4.72 | 3.35 | 2.27 | 3.78 | 2.04 | 2.76 | -2.59 |
| COc1cc(Nc2nccc(-c3cnn4ncccc34)n2)cc(OC)c1 | 40.2 | 3.58 | -3.61 | 2.69 | 25.6 | 2.17 | -0.98 | 5.96 | 8.81 | 11.1 | 58.6 | 10.7 | 53.2 | -4.05 | 7.3 | 1.71 | 23 | 4 | 20.5 | 1.2 |
| COc1cccc(-n2nc(C)c3c(N/N=C(\C)c4ccncc4)ncnc32)c1 | 3.31 | 1.98 | 0.96 | 0.44 | 1.01 | 0.07 | 2.47 | 0.79 | -0.06 | 1.02 | 1.89 | 0.8 | 0.14 | 1.88 | -1.01 | 3.14 | -0.1 | 1.89 | 2 | 1.2 |
| CC(C)c1ccc(Nc2nccc(-c3cnn4ncccc34)n2)cc1 | 14.4 | 6.52 | 2.55 | 4.64 | 2.76 | 0.95 | 3.22 | 8.58 | 11.6 | 5.74 | 16 | 5.26 | 25.5 | 4.84 | 4.17 | 0.37 | 7.86 | 7.5 | 6.25 | 2.11 |
| CN(C)c1cc2c(Nc3ccc4c(cnn4Cc4ccccc4)c3)ncnc2cn1 | 0.46 | 4.69 | 1.55 | 0.91 | 2.11 | 53.4 | 86.6 | 91.1 | 94.6 | 1.79 | 7.22 | 2.58 | 3.25 | 2.28 | 4.22 | 2.03 | 2.51 | 4.39 | 4.14 | 0.85 |
| CN(C)CCCn1c(-c2nonc2N)nc2cnccc21 | 5.68 | 5.3 | 2.05 | 3.38 | 2.2 | 5.72 | 4.73 | 17.3 | 16.3 | 1.8 | 3.54 | 2.93 | 2.95 | 3.21 | 3.42 | 2.86 | 6.36 | 6.01 | 3.96 | -1.87 |
